Experimental data as given in PubChem BioAssay (EPA / NIEHS).
Inconclusive results are not listed. Active and inactive are the calls of the source. The calls were made as follows: active = hit-call score of the fitted dose curve at least 0.9, where 1 is the maximum; inconclusive = response in the unintended direction; inactive = score below 0.9.

The molecules below were run against Androgen receptor (Homo sapiens) (UniProt P10275) (assay: ATG_AR_TRANS: Attagene TRANS-FACTORIAL HepG2 Assay for human Androgen Receptor (AR) (AID 2282973)). Conditions: HepG2 Attagene TRANS-FACTORIAL AR reporter transcription.
Outline: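 Chimeric nuclear receptor–Gal4 activity was assessed in human HepG2 hepatocytes after 24 h chemical dosing. Induced reporter mRNA was detected via labelled RT-PCR fragments on capillary electrophoresis, and gain of signal was analysed against DMSO.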

Sequence of Androgen receptor (Homo sapiens) (P10275 whole entry, looked up, the tested form may be a part): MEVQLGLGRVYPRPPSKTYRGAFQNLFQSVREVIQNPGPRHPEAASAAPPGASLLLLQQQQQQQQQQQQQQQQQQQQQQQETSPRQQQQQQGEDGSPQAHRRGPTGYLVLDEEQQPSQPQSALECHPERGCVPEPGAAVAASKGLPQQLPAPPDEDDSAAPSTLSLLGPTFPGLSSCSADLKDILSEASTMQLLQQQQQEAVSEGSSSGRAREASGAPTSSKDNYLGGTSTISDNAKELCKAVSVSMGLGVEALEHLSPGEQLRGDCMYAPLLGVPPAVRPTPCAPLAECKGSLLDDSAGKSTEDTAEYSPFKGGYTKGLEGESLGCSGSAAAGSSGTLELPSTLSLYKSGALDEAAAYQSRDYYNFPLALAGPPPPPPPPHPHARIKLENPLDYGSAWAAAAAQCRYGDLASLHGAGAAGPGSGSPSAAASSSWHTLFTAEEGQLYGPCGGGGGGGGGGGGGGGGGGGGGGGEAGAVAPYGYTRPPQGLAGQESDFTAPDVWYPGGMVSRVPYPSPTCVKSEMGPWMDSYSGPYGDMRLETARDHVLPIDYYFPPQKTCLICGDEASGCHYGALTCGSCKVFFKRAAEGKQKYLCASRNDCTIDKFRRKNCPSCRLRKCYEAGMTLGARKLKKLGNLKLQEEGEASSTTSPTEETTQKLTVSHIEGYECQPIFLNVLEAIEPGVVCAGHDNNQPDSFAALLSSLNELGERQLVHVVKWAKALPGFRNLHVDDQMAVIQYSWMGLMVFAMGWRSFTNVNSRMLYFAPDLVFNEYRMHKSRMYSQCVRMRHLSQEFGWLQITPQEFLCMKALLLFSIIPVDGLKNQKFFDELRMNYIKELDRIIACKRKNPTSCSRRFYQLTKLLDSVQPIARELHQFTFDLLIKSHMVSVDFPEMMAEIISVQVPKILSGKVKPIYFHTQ

outcome, inactive:
CCCCCCCOC(=O)c1ccccc1C(=O)OCCCCCCC, CC(=O)N(C)C, C=CC(C)(C)O, c1ccc2c(c1)c1cccc3ccc4cccc2c4c31, CC(=O)OCc1ccccc1, CCCCCCCCCc1ccc(OCCO)cc1, O=S(=O)(O)c1cc(S(=O)(=O)O)c2ccc3c(S(=O)(=O)O)cc(S(=O)(=O)O)c4ccc1c2c43, O=C(Cl)C(F)(F)C(F)(F)C(F)(F)C(F)(F)C(F)(F)C(F)(F)C(F)(F)F, CCCC1CCOC(C)S1 (centres undefined), COC(F)(F)C(F)(C(F)(F)F)C(F)(F)F, NC(=O)OCC(COC(N)=O)c1ccccc1, O=C(NCc1ncc(C(F)(F)F)cc1Cl)c1c(Cl)cccc1Cl, C=CC(=O)OCCCCCCCC(C)C, O=C1CCCCC1, CC1CCC(C(C)C)C(O)C1 (centres undefined), CCc1ccc(C(c2ccc(CC)cc2)C(Cl)Cl)cc1, Cc1ccc2ccc3ccc(C)cc3c2c1, CO[Si](CCC1CCC2OC2C1)(OC)OC (centres undefined), FC(F)(F)C1(F)C(F)(F)C(F)(F)C(F)(F)C(F)(C(F)(F)F)C1(F)F (centres undefined), CC1COCc2cc3c(cc21)C(C)(C)C(C)C3(C)C (centres undefined), CCCCC[Si](OCC)(OCC)OCC, C=CC(=O)OCCOC1C2CCC1C1CC=CC12 (centres undefined), OC[C@H]1O[C@@H](O[C@H]2[C@H](O)[C@@H](O)[C@H](O)O[C@@H]2CO)[C@H](O)[C@@H](O)[C@H]1O, CCC(C)NC(N)=O (centres undefined), COC(C)(C)CC(C)=O, Cn1cccc1, C=CC(C)(CCC=C(C)C)OC(=O)C=Cc1ccccc1 (centres undefined), COc1nccnc1CC(C)C, CC(=O)CC(C)C, O=C(O)CCCCCCCCCC(=O)O, [Co], NNC(=O)OCc1ccccc1, CCOC(=O)[C@H](O)[C@@H](O)C(=O)OCC, C=CC(=C)CCCC(C)(C)OC(C)=O, CC1CCC(C(=O)O)CC1 (centres undefined), CC1CCC(CO)CC1 (centres undefined), COC(=O)C(F)(F)C(F)(F)C(F)(F)C(F)(F)C(F)(F)F, CC(=O)C=O, Nc1cc(Cl)c(-c2cc(Cl)c(N)cc2Cl)cc1Cl
